# Shown are actives, neighbours in structure and some others; about 5.7% of the full set was active somewhere.
# KB-3-1 cytotox: qHTS assay for MDR1-selective chemotherapeutics: Primary screen using the parental adenocarcinoma cell KB-3-1 | KB-3-1 viability, CellTiter-Glo ATP luminescence, 72 h | Potency, µM (top dose mostly 46.1 µM), actives largely listed as cytotoxic | 400,000 tested, 1.4% active | AID 1347075, 2019; also: nearly all actives have a fitted effect of over 60% in size
#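 Parental KB-3-1 adenocarcinoma cells in phenol-red-free DMEM with 10% FBS were pin-treated with compounds at several concentrations, incubated 72 h at 37 °C, and viability read by CellTiter-Glo luminescence; concentration-effect curves were fitted after normalization.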
# HT1080NT lethal: qHTS for induction of synthetic lethality in tumor cells producing 2HG: qHTS for the HT-1080-NT fibrosarcoma cell line; HT-1080-NT fibrosarcoma viability, CellTiter-Glo ATP luminescence, 48 h; Potency, µM (doses to about 46.1 µM), usual class: cytotoxic; 360,000 tested, 1.6% active;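 also: NT is the 2HG producing partner of a matched IDH1 knockdown line; nearly all actives have a fitted effect of over 55% in size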
#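 Viability of the 2HG-overproducing fibrosarcoma line after 48 hours of compound exposure at 37 degrees C was determined by luminescence with CellTiter-Glo, and concentration-effect curves were then fitted and categorized.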
# HT1080 IDH1KD tx: qHTS for induction of synthetic lethality in tumor cells producing 2HG: qHTS for the HT-1080-IDH1KD cell line | HT-1080 IDH1 knockdown viability, ATP luminescence, 48 h | Potency, µM (top dose mostly 46.1 µM), actives largely listed as cytotoxic | 360,000 tested, 2% active | AID 686971, 2013
#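 IDH1KD HT-1080 cells, 750/well, RPMI + 5% FBS; compound pinned after 2 h settling; 48 h, 37 °C; CellTiter-Glo luminescence; % activity normalised to DMSO and no-cell wells; curves fitted, classed by r2 and efficacy.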
# KB-V1 MDR tox: qHTS assay for MDR1-selective chemotherapeutics: Primary screen using the drug-selected MDR subline cells KB-V1. Potency, µM (titrated, usually from 46.1 µM), usual class: cytotoxic. 400,000 tested, 3.4% active. KB-V1 MDR cells viability, CellTiter-Glo, 72 h; also: nearly all actives have a fitted effect of over 60% in size
#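 Drug-selected KB-V1 cells, grown in DMEM lacking phenol red with 10% FBS, receive compound titrations; after three days at 37 degrees C, surviving cell ATP is quantified by CellTiter-Glo luminescence and responses normalized and curve-fitted.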
# Hits are given with their value; – = inactive; ? = inconclusive; · = no result given; ! = repeats disagree; [ ] = dose if it differs, or a comment. Calls follow the shape of the dose curve; as a rule, active = well fitted curve in the direction sought with a large enough effect; inconclusive = small, poorly fitted or top-dose-only effect, or another doubt; inactive = no such curve, though single readings can be large; an effect the other way counts as inactive or inconclusive.
SMILES,KB-3-1 cytotox,HT1080NT lethal,HT1080 IDH1KD tx,KB-V1 MDR tox
Oc1ccccc1C1SC(c2ccccc2O)SC(c2ccccc2O)S1 (stereo unspecified),?,15µM,?,–
O=C(NCc1ccc2c(c1)OCO2)c1cc([N+](=O)[O-])ccc1N1CCCCC1,2.1µM,7.3µM,8.2µM,?
CCCCC(=O)NC(c1ccco1)c1cc(Cl)c2cccnc2c1O (stereo unspecified),?,?,9.2µM,?
Cc1c(F)cccc1NC(=O)C1CCCN1S(=O)(=O)c1ccc(F)cc1 (stereo unspecified),–,·,·,–
CC(C)(C)C(=O)Cn1c(=O)n(-c2ccc(Cl)c(Cl)c2)c(=O)c2c3c(sc21)CCCC3,–,·,·,–
CN(C)c1ccc(/C=C2\CCc3cc(N)ccc32)cc1,–,·,·,–
CN(C)S(=O)(=O)c1ccc(C(=O)Nc2nnc(Cc3ccccc3)s2)cc1,–,?,23µM,?
Cc1ccc2cccc(O)c2n1,–,·,·,–
Cc1cccc(Cn2c(NCCO)nc3c2c(=O)n(C)c(=O)n3C)c1,?,?,–,4.1µM
Cc1nn(CCCC(=O)Nc2cnn(Cc3ccc(F)cc3)c2)c(C)c1[N+](=O)[O-],–,–,–,–
Cc1cccc2sc(NNC(=O)c3ccc(S(=O)(=O)N4CCc5ccccc5C4)cc3)nc12,5.8µM,?,16µM,–
Cc1c(NC(=O)/C(C#N)=C/c2ccc(-c3cccc(Cl)c3)o2)c(=O)n(-c2ccccc2)n1C,?,–,–,9.2µM
Cc1ccc(-c2c[n+](Cc3ccc(Cl)cc3)c3n2CCC3)cc1,?,?,?,–
COC(=O)C1=C(N)N(c2ccccc2F)C2=C(C(=O)CC(C)(C)C2)C1c1ccc(OC)c(OC)c1 (stereo unspecified),?,–,–,4.6µM
CC(=O)Nc1ccc(Nc2ccc3cc(S(=O)(=O)N4CCCCC4)ccc3n2)cc1,–,·,·,?
COc1ccc(Cl)cc1C(Nc1cccnc1)c1ccc2cccnc2c1O (stereo unspecified),?,?,10µM,?
CC1(C)NC(=O)N(CCCOc2ccc(Br)cc2Cl)C1=O,–,–,–,?
CCCC(=O)NC(c1ccc(OC)cc1)c1ccc2cccnc2c1O (stereo unspecified),?,–,?,7.3µM
CCCC1=Nc2cc(C(=O)NCCc3ccccc3)ccc2Sc2ccc(C)cc21,7.3µM,·,·,?
CC(=O)N1CCc2c(sc3c2c(=O)n(-c2ccc(C)cc2)c(=O)n3Cc2c(F)cccc2Cl)C1,–,·,·,–
Nc1nonc1-c1nc2ccccc2n1Cc1cccc(Cl)c1,–,·,·,–
CN(C)CCCN(C(=O)c1ccc(C(=O)c2ccccc2)cc1)c1nc2cc3c(cc2s1)OCO3,?,?,?,21µM
COc1ccccc1NC(=O)CN1C(=O)CCSc2ccccc21,–,·,·,?
O=C1c2c(-c3ccc(Br)cc3)noc2CCN1Cc1cn(Cc2ccccc2)nn1,–,?,?,?
COc1ccc2c(c1)CCc1c(C(=O)N3CCOCC3)noc1-2,–,–,–,16µM
SMILES,KB-3-1 cytotox,HT1080NT lethal,HT1080 IDH1KD tx,KB-V1 MDR tox
O=C(Nc1ccc(O)cc1)c1cc2n(n1)C(C(F)(F)F)CC(c1ccco1)N2 (stereo unspecified),10µM,?,?,?
COc1cc(Nc2c3c(nc4ccccc24)CCC3)cc(OC)c1OC,2.31µM,1.46µM,2.06µM,3.66µM
COc1ccc(/C=N/Nc2nc(-c3cccc(S(=O)(=O)N4CCCC4)c3)cs2)c(OC)c1,18µM,–,–,2.6µM
CC(=O)Nc1ccccc1OCC(=O)c1cc(C)n(Cc2cccs2)c1C,4.61µM,–,2.59µM,?
CCOC(=O)c1ccc(NC2SC(=O)N(Cc3cccc(C(=O)O)c3)C2=O)cc1 (stereo unspecified),–,·,·,–
C=CCn1c(SCC(=O)NCc2ccco2)nnc1-c1cccc(N(C)C)c1,?,·,·,–
Cc1cc(NC(=O)c2ccc(NC(=O)C3CC3)cc2)no1,–,–,–,–
CC(C)c1ccc(Nc2nc3ccc(C(=O)c4ccccc4)cc3n3cnnc23)cc1,–,·,·,?
COc1ccc(-c2nc(S(=O)(=O)c3ccc(C)cc3)c(NCc3ccccc3)o2)cc1,–,·,·,–
COc1ccc(C)cc1NS(=O)(=O)c1c(C(=O)N2CCCCCC2)c(C)n(C)c1C,–,·,·,–
COc1ccc(-c2cc3nc(C4CCN(C(=O)OC(C)(C)C)CC4)c(C(=O)Nc4cc(Cl)cc(Cl)c4)cn3n2)cc1,–,·,·,–
CC(C)Oc1cc(F)ccc1-c1cc(C(=O)Nc2cccc(C(F)(F)F)c2)[nH]n1,?,16µM,?,?
CCCCCOC(=O)c1[nH]c2c(c1C)C(=O)CC(c1ccco1)C2 (stereo unspecified),?,0.1µM,0.016µM,0.0082µM
Cc1ccc(C(=O)c2sc(Nc3ccc(F)cc3)nc2N)c(C)c1,–,·,·,–
CCOC(=O)C1CCN(CC(=O)N2CCCc3c2c(=O)oc2ccc(OCc4ccccc4)cc32)CC1,–,·,·,–
CCOC(=O)c1[nH]c(C)c(C(=O)OCc2ccccc2F)c1C,4.61µM,11.6µM,9.2µM,2.31µM
Cc1oc(-c2ccccc2Cl)nc1CS(=O)(=O)CC(=O)NCc1ccc(F)cc1,–,·,·,–
Cc1ccc(/C=C/c2ccc(=O)n(Cc3ccccc3Cl)n2)cc1,?,?,–[9.24 µM],20.6µM
Cc1c(CCCN)c2ccccc2n1Cc1ccccc1,–,?,21µM,?
COc1ccc([N+](=O)[O-])cc1NC(=O)C(C)c1ccccc1 (stereo unspecified),–,–,–,–
O=[N+]([O-])c1ccc2nc(CO)[nH]c2c1,–,·,·,–
CC(=O)Nc1ccc(S(=O)(=O)Nc2cc(-c3cn4ccccc4n3)ccc2C)cc1,–,·,·,–
CCN(CC)c1cc(C)c2cc(NC(=O)/C=C/c3ccccc3Cl)ccc2n1,13µM,·,·,–
C=CCn1c(C)cc(C(=O)CSc2nc3ccccc3[nH]2)c1C,–,–,?,–
Cc1cc(C)nc(NS(=O)(=O)c2ccc(NC(=O)c3cccc(N4C(=O)CCC4=O)c3)cc2)n1,–,23.1µM,–,–
SMILES,KB-3-1 cytotox,HT1080NT lethal,HT1080 IDH1KD tx,KB-V1 MDR tox
CC(=O)N1CCC2(CC1)OC(=O)C(C)=C2C(=O)Nc1ccccc1C(F)(F)F,–,·,·,–
O=C(Nc1ccc2c(c1)OCCO2)c1ccccc1Cl,–,–,–,–
Cc1ccc(C(=O)Nc2nc3c(s2)CCCC3)o1,?,–,–,11.6µM
O=C(NCc1ccccc1)C(c1ccc(-c2ccccc2)cc1)N1CCN(C(=O)C2CCCO2)CC1 (stereo unspecified),?,–,?,?
CCOc1cccc(C2C=C(c3ccc4c(c3)OCO4)NC(c3ccc(Cl)cc3)N2)c1O (stereo unspecified),10µM,·,·,–
Cc1cccc(NS(=O)(=O)c2cc(C(=O)OC(C)C(=O)NCc3ccc4c(c3)OCO4)ccc2C)c1 (stereo unspecified),–,–,–,15µM
CCc1cnc2c(c1SCC(=O)c1ccc(Cl)cc1)c(=O)n(C)c(=O)n2C,–,·,·,–
CCOC(=O)c1ccc(NC(=O)CCNC(=O)c2ccc([N+](=O)[O-])cc2)cc1,–,–,–,15µM
